Data: PubChem BioAssay (NCATS)
Records with an inconclusive call do not appear. A call without a number means that no potency is given here. Some structures have more than one record in an assay (separate samples or runs), and their calls can disagree. The source made the active and inactive calls. Unless noted, calls follow the shape of the dose curve; as a rule, active = well fitted curve in the direction sought with a large enough effect; inconclusive = small, poorly fitted or top-dose-only effect, or another doubt; inactive = no such curve, though single readings can be large; an effect the other way counts as inactive or inconclusive.

Experiments:
[1] = qHTS for Inhibitors of Plasmodium falciparum (DD2) proliferation (AID 504314);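 as to activity, negative = inhibition: parasite DNA measured by SYBR Green fluorescence after red cell lysis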
In short: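 Erythrocytes infected with P. falciparum Dd2 (0.3% parasitemia, 2.5% hematocrit) exposed to compound 72 h at 37C, 5% CO2. Parasite DNA quantified by SYBR Green fluorescence after saponin/Triton lysis overnight; normalized to 0.29 uM artemisinin and DMSO.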

[2] = qHTS for Inhibitors of Plasmodium falciparum (GB4) proliferation (AID 504315); also: nearly all actives have a fitted effect of over 50% in size
In short: (§1)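 Erythrocytes infected with P. falciparum line (0.3% parasitemia, 2.5% hematocrit final) incubated with compounds 72 h at 37 °C, 5% CO2; SYBR Green lysis buffer added, fluorescence read next day. Normalized to 0.29 uM artemisinin and DMSO.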

[3] = qHTS for Inhibitors of Plasmodium falciparum (7G8) proliferation (AID 504316); also: nearly all actives have a fitted effect of over 65% in size
In short: as §1

[4] = qHTS for Inhibitors of Plasmodium falciparum (HB3) proliferation (AID 504318); also: nearly all actives have a fitted effect of over 60% in size
In short: as §1

[5] = qHTS for Inhibitors of Plasmodium falciparum (CP250) proliferation (AID 504320)
In short: as §1

[6] = target: Atrial natriuretic peptide receptor 1 (Homo sapiens) (UniProt P16066); assay: Natriuretic polypeptide receptor (hNpr1) antagonism - Pilot CMLD screen (AID 1347052; calls by dose curve;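 also: cGMP level read as GloSensor luciferase luminescence after agonist stimulation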)
Potency is read from the fitted curve at half-maximal effect.

Sequence of Atrial natriuretic peptide receptor 1 (Homo sapiens) (P16066 whole entry, looked up): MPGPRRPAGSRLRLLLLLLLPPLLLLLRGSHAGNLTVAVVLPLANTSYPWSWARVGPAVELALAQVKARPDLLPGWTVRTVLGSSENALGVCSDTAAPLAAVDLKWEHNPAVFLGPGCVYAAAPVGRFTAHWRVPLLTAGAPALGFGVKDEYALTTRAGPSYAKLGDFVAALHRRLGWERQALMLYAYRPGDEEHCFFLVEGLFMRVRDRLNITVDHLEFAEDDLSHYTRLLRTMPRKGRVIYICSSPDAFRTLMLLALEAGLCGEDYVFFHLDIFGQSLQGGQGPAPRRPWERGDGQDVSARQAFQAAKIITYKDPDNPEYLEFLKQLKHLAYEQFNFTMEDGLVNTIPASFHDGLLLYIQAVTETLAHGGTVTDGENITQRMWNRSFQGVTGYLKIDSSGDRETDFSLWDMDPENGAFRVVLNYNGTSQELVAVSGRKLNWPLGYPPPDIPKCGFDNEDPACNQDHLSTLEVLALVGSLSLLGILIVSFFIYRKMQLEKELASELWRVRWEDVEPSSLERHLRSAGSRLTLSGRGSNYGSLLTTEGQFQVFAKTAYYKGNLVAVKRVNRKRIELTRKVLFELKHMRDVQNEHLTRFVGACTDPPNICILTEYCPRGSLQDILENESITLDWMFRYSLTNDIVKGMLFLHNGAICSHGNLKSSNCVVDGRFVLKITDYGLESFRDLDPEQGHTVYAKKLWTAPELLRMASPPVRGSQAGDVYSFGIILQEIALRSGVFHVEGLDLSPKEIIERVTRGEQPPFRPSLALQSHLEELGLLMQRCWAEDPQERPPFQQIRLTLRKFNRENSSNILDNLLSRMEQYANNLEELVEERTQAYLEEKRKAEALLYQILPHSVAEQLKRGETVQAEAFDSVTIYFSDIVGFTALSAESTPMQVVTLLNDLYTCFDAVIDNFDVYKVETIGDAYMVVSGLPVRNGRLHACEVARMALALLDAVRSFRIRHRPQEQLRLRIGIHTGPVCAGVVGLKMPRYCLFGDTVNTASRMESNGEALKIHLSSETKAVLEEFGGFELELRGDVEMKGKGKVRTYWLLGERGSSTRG

| SMILES | Potency [1] | Potency [2] | Potency [3] | Potency [4] | Potency [5] | Potency [6] | activity, negative = inhibition [1] |
| --- | --- | --- | --- | --- | --- | --- | --- |
| CCN1C(=O)N(C)C(c2ccccc2)C(C(C)=O)=C1C (stereo unspecified) | inactive | inactive | inactive | inactive | inactive | inactive | – |
| CCCC[C@H]1CN2[C@H](c3ccc(Br)cc3)[C@H](C)CC[C@H]2C(=O)O1 | inactive | inactive | inactive | inactive | inactive | inactive | – |
| COCC=CC1=CC2=CC(=O)C(C)(OC(=O)c3cnc4ccccc4n3)C(=O)C2=CN1Cc1ccccc1 (stereo unspecified) | inactive | inactive | inactive | inactive | inactive | inactive | – |
| COC(=O)C1=C(C)[C@H](O)[C@@H](C)[C@](C)(c2cc(OC)c(C)c(OC)c2COc2ccccc2)O1 | inactive | 2.13 µM (active) and inactive | inactive | 1.9 µM (active) and inactive | inactive | inactive | – |
| COC(=O)N[C@@H](c1cccc(F)c1)[C@]1(C(=O)OC)CCCC1=O | inactive | inactive | inactive | inactive | inactive | inactive | – |
| C#CCCOC(=O)N1C2=NC(C(=O)OC)=C(C(=O)OC)[C@@H]3N(CC=C)c4ccccc4[C@]23C[C@H]1C(=O)OC | – | inactive | inactive | inactive | inactive | inactive | 5.23% [at 1.12 µM] (inactive) |
| CC(=O)N1C(=O)NC(C)=C(C#N)C1c1ccccc1 (stereo unspecified) | inactive | inactive | inactive | inactive | inactive | inactive | – |
| C=CCN1C=C2C(=O)C(C)(OC(=O)C3CCCC3)C(=O)C=C2C=C1c1ccsc1 (stereo unspecified) | inactive | inactive | inactive | inactive | inactive | inactive | – |
| CCOC(=O)C1=CN(CCc2cn(Cc3ccccc3)nn2)C(=O)NC1c1ccccc1 (stereo unspecified) | inactive | inactive | inactive | inactive | inactive | inactive | – |
| COC(=O)C1(C)C=C(Nc2ccc(OC)cc2)C(=O)N1c1ccc(OC)cc1 (stereo unspecified) | inactive | inactive | inactive | inactive | inactive | inactive | – |
| COC(=O)N[C@@H](c1ccc2ccccc2c1)C(C(C)=O)C(=O)OC (stereo partly specified) | inactive | inactive | inactive | inactive | inactive | inactive | – |
| COC(=O)C(C(=O)OC)C1c2ccccc2C=C(C2CC2)N1C(=O)OC (stereo unspecified) | inactive | inactive | inactive | inactive | inactive | 531 nM (active) and inactive | – |
| COCCN1C=C2C(=O)C(C)(OC(=O)c3cccs3)C(=O)C=C2C=C1CCCC(=O)OC (stereo unspecified) | inactive | inactive | inactive | inactive | inactive | inactive | – |
| C=CCN(C)C1=NC(c2ccccc2)C(C(=O)OC)=C(C)N1CCOC (stereo unspecified) | inactive | inactive | inactive | inactive | inactive | inactive | – |
| COCCN1C(=O)C2=C(C1=O)C1N(C)c3ccccc3[C@@]13C[C@@H](CO)N=C3N2 (stereo partly specified) | inactive | inactive | inactive | inactive | inactive | inactive | – |
| CCN1C(=NCc2ccco2)N[C@@H](CCc2ccccc2)[C@H](C(=O)OC)[C@H]1C | inactive | inactive | inactive | inactive | inactive | inactive | – |
| COC(=O)[C@H]1O[C@@H](c2cc(OC)c(C)c(OC)c2O)[C@H](C)[C@@H](O)[C@@H]1C | inactive | inactive | inactive | inactive | inactive | inactive | – |
| C#CCN1C(=O)[C@]2(OCCC=C[C@@H]2C)c2cc(OC)ccc21 | inactive | inactive | inactive | inactive | inactive | inactive | – |
| CC(=O)OC[C@H]1O[C@H](CCON=C[C@@H](C)[C@H](OCc2ccccc2)C(C)C)C=C[C@@H]1OC(C)=O | inactive | inactive | inactive | inactive | inactive | inactive | – |
| COC(=O)C1=C(C)N(Cc2ccccc2)C(=NCc2cc(OC)c(OC)c(OC)c2)NC1CCc1ccccc1 (stereo unspecified) | 1.06 µM (active) | 849 nM (active) | 1.51 µM (active) | 2.94 µM (active) | 1.07 µM (active) | inactive | – |
| C=C(C)C(O)C=CC=Cc1ccccc1 (stereo unspecified) | inactive | inactive | inactive | inactive | inactive | inactive | – |
| C#CCNC(=O)[C@H]1C=C(OC)C(=O)C[C@H]2c3ccccc3C[C@]12C | inactive | inactive | inactive | inactive | inactive | inactive | – |
| COC(=O)C1=C(C(=O)OC)[C@@H]2N(C)c3ccccc3[C@@]23C[C@@H](C(=O)OC)N(C(=O)NC(C)(C)C)C3=N1 | inactive | inactive | inactive | inactive | inactive | inactive | – |
| COC(=O)CC=C[C@@H](C)[C@@H](Cc1ccccc1Br)OC | inactive | inactive | inactive | inactive | inactive | inactive | – |
| O=C(NN=C1C[C@@H](O)[C@H](O)[C@H]2[C@@H]3C(=O)N(C[C@@H]4CCCO4)C(=O)[C@@H]3CC[C@H]12)OCc1ccccc1 | inactive | inactive | inactive | inactive | inactive | inactive | – |
| CCOC(=O)CN1C(=O)[C@]2(OCCC=C[C@@H]2C)c2c(Br)cccc21 | inactive | inactive | inactive | inactive | inactive | inactive | – |
